Results reported in PubChem BioAssay (Tox21).
Some compounds were tested as several samples or in several runs, with calls that do not always agree. The source made the active and inactive calls. Entries that show only a call come without a potency. Unless noted, calls follow the shape of the dose curve; as a rule, active = well fitted curve in the direction sought with a large enough effect in the repeat runs; inconclusive = weak or mixed curves; inactive = no such curve, though single readings can be large; an effect the other way counts as inactive or inconclusive.

Legend:
[1] = qHTS assay to identify small molecule antagonists of the glucocorticoid receptor (GR) signaling pathway - cell viability counter screen (AID 720693); conditions: GR-bla HeLa viability, CellTiter-Glo luminescence, 18 h, with 5 nM dexamethasone present; series mostly up to 58.5 µM; also: nearly all actives have a fitted effect of over 55% in size
[2] = qHTS assay for identifying genotoxic compounds that show differential cytotoxicity against isogenic chicken DT40 cell lines with known DNA damage response pathways - wild type cell line (AID 743012); conditions: DT40 wild type chicken cells viability, CellTiter-Glo, 40 h; series mostly up to 68.4 µM; also: nearly all actives have a fitted effect of over 60% in size
Method in brief: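 Endpoint: CellTiter-Glo luminescence, 30 min RT. Cells: wild type DT40, 300/well. Exposure: compounds in DMSO, 40 h, 37 C/5% CO2, after ~0.5 h pre-incubation.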

[3] = qHTS assay for identifying genotoxic compounds that show differential cytotoxicity against isogenic chicken DT40 cell lines with known DNA damage response pathways - Rev3 mutant cell line (AID 743014); conditions: chicken DT40 Rev3-/- viability, CellTiter-Glo, 40 h; series mostly up to 68.4 µM; also: nearly all actives have a fitted effect of over 55% in size; also: potency is read from the fitted curve at half-maximal effect
[4] = qHTS assay for identifying genotoxic compounds that show differential cytotoxicity against isogenic chicken DT40 cell lines with known DNA damage response pathways - Rad54/Ku70 mutant cell line (AID 743015); conditions: DT40 Rad54/Ku70 mutant viability, CellTiter-Glo, 40 h; series mostly up to 66.8 µM; also: nearly all actives have a fitted effect of over 60% in size
[5] = target: Androgen receptor (Homo sapiens) (UniProt P10275); test: qHTS assay to identify small molecule antagonists of the androgen receptor (AR) signaling pathway (AID 743035; active = well fitted inhibition curve with a large enough effect in the signal ratio in the repeat runs, not every such curve was filed as active; inconclusive = weak or mixed curves, or effect the other way; inactive = no such curve, though single readings can be large or run the other way; the % refers to the signal ratio); conditions: HEK293 AR-UAS-bla, R1881-stimulated, beta-lactamase FRET, 16 h; series mostly up to 58.5 µM
Method in brief: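 R1881 agonist challenge of a HEK293 UAS-beta-lactamase AR reporter line in the presence of compound (16 h, 37C); signal taken as FRET fluorescence after 2 h with LiveBLAzer B/G substrate at room temperature.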

[6] = target: Androgen receptor (Homo sapiens) (UniProt P10275); test: qHTS assay to identify small molecule agonists of the androgen receptor (AR) signaling pathway (AID 743036; active = well fitted activation curve with a large enough effect in the signal ratio in the repeat runs, with a control signal flat, not every such curve was filed as active; inconclusive = weak or mixed curves, or effect the other way; inactive = no such curve, though single readings can be large or run the other way; the % refers to the signal ratio); conditions: HEK293 AR-UAS-bla GripTite, beta-lactamase FRET ratio, 16 h; series mostly up to 62.4 µM
Method in brief: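 Screening used 2,000 AR-bla HEK293 cells per well, treated 16 h at 37C with test compounds in DMSO alongside positive and DMSO-only controls; beta-lactamase activity was then read by LiveBLAzer B/G FRET fluorescence after 2 h at room temperature.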

[7] = target: Androgen receptor (Homo sapiens) (UniProt P10275); test: qHTS assay to identify small molecule agonists of the androgen receptor (AR) signaling pathway using the MDA cell line (AID 743040; also: nearly all actives have a fitted effect of over 20% in size); conditions: MDA-kb2 AR-luc cells, MMTV luciferase, 16 h, stronger effect = higher value; series mostly up to 70.3 µM
Method in brief: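 Agonist activity is measured as luciferase luminescence in human MDA-kb2 cells whose MMTV reporter responds to both AR and GR. Compounds in DMSO incubate 16 h at 37C, 0% CO2, and ONE-Glo is read after 30 min.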

[8] = qHTS assay to identify small molecule antagonists of the androgen receptor (AR) signaling pathway using the MDA cell line - cell viability counter screen (AID 743041; also: nearly all actives have a fitted effect of over 45% in size); conditions: MDA-kb2 viability, CellTiter-Fluor, 16 h, cells co-treated with R1881 androgen agonist; series mostly up to 70.3 µM
Method in brief: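 qHTS viability read-out; MDA-kb2 AR-luc; R1881-stimulated; 16 h exposure at 37C, 0% CO2; CellTiter-Fluor, 30 min; fluorescence intensity.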

[9] = target: Androgen receptor (Homo sapiens) (UniProt P10275); test: qHTS assay to identify small molecule antagonists of the androgen receptor (AR) signaling pathway using the MDA cell line (AID 743042; also: nearly all actives have a fitted effect of over 55% in size); conditions: MDA-kb2 AR-luc, MMTV luciferase, R1881 antagonist, 16 h; series mostly up to 70.3 µM
Method in brief: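 MDA-kb2 cells (human breast carcinoma, stably carrying an MMTV-luciferase reporter responsive to AR and GR) were plated at 3,000 cells/well and preincubated 5 hr at 37C, then given compound plus R1881 agonist for 16 h. ONE-Glo luminescence was read.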

[10] = qHTS assay to identify small molecule antagonists of the thyroid receptor (TR) signaling pathway (AID 743065); conditions: GH3.TRE-Luc, T3-stimulated luciferase inhibition, 23.5 h; series mostly up to 70.3 µM; also: nearly all actives have a fitted effect of over 55% in size
Method in brief: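 GH3.TRE-Luc rat pituitary cells carrying two TR response elements driving luciferase were plated for 4 h, given compound plus 1 nM T3 (final), and incubated 23.5 h at 37 C. ONE-Glo luminescence measured reporter inhibition; CellTiter-Fluor fluorescence tracked cytotoxicity.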

[11] = system: thyroid hormone receptor (rat, GH3 cells); test: qHTS assay to identify small molecule agonists of the thyroid receptor (TR) signaling pathway (AID 743066; calls by dose curve); conditions: GH3.TRE-Luc cells, TR agonist luciferase, 24 h; series mostly up to 83.9 µM
[12] = qHTS assay to identify small molecule antagonists of the estrogen receptor alpha (ER-alpha) signaling pathway - cell viability counter screen (AID 743074; calls by dose curve; also: nearly all actives have a fitted effect of over 45% in size); conditions: ERalpha-bla HEK293 viability, CellTiter-Glo luminescence, 18 h; series mostly up to 69.4 µM
[13] = qHTS assay to identify small molecule antagonists of the estrogen receptor alpha (ER-alpha) signaling pathway using the BG1 cell line - cell viability counter screen (AID 743081); conditions: BG1Luc4E2 viability, CellTiter-Fluor, 22 h; series mostly up to 70.3 µM;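 also: compound given together with 17beta-estradiol as the ER stimulus; nearly all actives have a fitted effect of over 45% in size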
Aromatase (Homo sapiens) = Aromatase (Homo sapiens) (UniProt P11511); test: qHTS assay to identify aromatase inhibitors (AID 743083); conditions: MCF-7 aro ERE, testosterone-driven ERE luciferase, 24 h; series mostly up to 70.3 µM; also: nearly all actives have a fitted effect of over 55% in size
[14] = qHTS assay to identify small molecule antagonists of the androgen receptor (AR) signaling pathway - cell viability counter screen (AID 743033; also: nearly all actives have a fitted effect of over 45% in size); conditions: AR-bla HEK293 viability, CellTiter-Glo luminescence, 16 h; series mostly up to 58.5 µM
[15] = target: Estrogen receptor (Homo sapiens) (UniProt P03372); test: qHTS assay to identify small molecule antagonists of the estrogen receptor alpha (ER-alpha) signaling pathway (AID 743069; active = well fitted curve in the direction sought with a large enough effect in the signal ratio in the repeat runs, not every such curve was filed as active; inconclusive = weak or mixed curves, or effect the other way; inactive = no such curve, though single readings can be large or run the other way; the % refers to the signal ratio); conditions: HEK293 ER-alpha-UAS-bla, beta-lactamase ratio, antagonist mode; series mostly up to 69.4 µM
Method in brief: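 Screening used a UAS-driven beta-lactamase reporter integrated into HEK293 cells expressing ER-alpha, stimulated with 17beta-estradiol alongside test compounds over 18 hr at 37C; signal came from LiveBLAzer B/G FRET fluorescence.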

[16] = target: Estrogen receptor (Homo sapiens) (UniProt P03372); test: qHTS assay to identify small molecule agonists of the estrogen receptor alpha (ER-alpha) signaling pathway (AID 743075; calls by dose curve; also: potency is read from the fitted curve at half-maximal effect); conditions: HEK293 ER-alpha-UAS-bla, beta-lactamase FRET ratio, 18 h; series mostly up to 70.1 µM
[17] = target: Estrogen receptor (Homo sapiens) (UniProt P03372); test: qHTS assay to identify small molecule agonists of the estrogen receptor alpha (ER-alpha) signaling pathway using the BG1 cell line (AID 743079); conditions: BG1Luc4E2 cells, ERE-luciferase agonist, 22 h; series mostly up to 70.3 µM; also: nearly all actives have a fitted effect of over 20% in size; also: potency is read from the fitted curve at half-maximal effect
[18] = qHTS assay to identify small molecule antagonists of the thyroid receptor (TR) signaling pathway - cell viability counter screen (AID 743064); conditions: GH3.TRE-Luc viability, CellTiter-Fluor, 24 h; series mostly up to 70.3 µM; also: nearly all actives have a fitted effect of over 50% in size
Method in brief: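 Viability of T3-stimulated (1 nM final) GH3.TRE-Luc cells is measured by CellTiter-Fluor fluorescence after 23.5 h compound exposure at 37 °C plus 30 min reagent incubation.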

[19] = qHTS assay to identify small molecule antagonists of the estrogen receptor alpha (ER-alpha) signaling pathway using the BG1 cell line (AID 743080; calls by dose curve;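 also: BG1 cells stimulated with 17beta-estradiol alongside compound; nearly all actives have a fitted effect of over 25% in size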); conditions: BG1Luc4E2 ERE-luciferase antagonist mode, luminescence; series mostly up to 70.3 µM
Method in brief: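 Quantitative HTS on the Tox21 10K library: BG1 cells with endogenous ER-alpha and ERE-luciferase reporter, 17beta-estradiol stimulation, 21.5 h compound exposure, luminescence endpoint with parallel fluorescence cytotoxicity counter-read.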

Sequence of Aromatase (Homo sapiens) (P11511 whole entry, looked up): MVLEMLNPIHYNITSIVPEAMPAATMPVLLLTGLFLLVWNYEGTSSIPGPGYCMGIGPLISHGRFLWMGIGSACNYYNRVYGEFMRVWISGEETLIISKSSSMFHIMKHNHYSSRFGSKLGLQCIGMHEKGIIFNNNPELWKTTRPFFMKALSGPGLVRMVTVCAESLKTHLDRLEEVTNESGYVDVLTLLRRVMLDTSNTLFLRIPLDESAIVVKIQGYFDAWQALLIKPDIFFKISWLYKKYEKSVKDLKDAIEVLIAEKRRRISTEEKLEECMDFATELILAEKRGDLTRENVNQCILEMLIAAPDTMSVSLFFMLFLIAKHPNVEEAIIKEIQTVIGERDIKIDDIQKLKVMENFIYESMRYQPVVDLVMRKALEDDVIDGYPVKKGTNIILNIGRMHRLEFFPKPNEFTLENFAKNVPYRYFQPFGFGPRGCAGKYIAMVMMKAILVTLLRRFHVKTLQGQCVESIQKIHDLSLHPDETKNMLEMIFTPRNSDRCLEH
Sequence of Androgen receptor (Homo sapiens) (P10275 whole entry, looked up): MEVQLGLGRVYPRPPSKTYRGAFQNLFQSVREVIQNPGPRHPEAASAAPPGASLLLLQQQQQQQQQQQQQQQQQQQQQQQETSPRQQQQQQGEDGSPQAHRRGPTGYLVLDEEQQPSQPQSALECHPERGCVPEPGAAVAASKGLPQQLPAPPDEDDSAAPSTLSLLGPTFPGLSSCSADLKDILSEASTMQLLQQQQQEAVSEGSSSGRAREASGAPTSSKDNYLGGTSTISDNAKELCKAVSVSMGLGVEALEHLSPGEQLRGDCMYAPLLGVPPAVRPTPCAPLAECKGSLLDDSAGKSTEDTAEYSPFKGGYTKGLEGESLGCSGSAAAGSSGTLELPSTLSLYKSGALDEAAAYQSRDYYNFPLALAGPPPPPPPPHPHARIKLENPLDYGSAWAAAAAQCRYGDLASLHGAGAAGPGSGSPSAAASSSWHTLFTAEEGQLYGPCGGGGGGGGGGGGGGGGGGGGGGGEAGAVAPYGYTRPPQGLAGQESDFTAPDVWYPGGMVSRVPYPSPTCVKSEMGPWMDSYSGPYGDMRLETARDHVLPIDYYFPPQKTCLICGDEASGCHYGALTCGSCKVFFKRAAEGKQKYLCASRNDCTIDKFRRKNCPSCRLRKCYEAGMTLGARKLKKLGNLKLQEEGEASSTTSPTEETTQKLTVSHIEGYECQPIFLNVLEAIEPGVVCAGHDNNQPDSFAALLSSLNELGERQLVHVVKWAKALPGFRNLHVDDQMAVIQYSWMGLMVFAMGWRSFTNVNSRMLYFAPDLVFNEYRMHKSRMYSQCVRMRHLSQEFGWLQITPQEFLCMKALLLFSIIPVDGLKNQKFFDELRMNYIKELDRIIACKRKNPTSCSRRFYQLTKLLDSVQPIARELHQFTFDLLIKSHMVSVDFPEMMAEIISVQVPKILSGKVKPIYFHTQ
Sequence of Estrogen receptor (Homo sapiens) (P03372 whole entry, looked up): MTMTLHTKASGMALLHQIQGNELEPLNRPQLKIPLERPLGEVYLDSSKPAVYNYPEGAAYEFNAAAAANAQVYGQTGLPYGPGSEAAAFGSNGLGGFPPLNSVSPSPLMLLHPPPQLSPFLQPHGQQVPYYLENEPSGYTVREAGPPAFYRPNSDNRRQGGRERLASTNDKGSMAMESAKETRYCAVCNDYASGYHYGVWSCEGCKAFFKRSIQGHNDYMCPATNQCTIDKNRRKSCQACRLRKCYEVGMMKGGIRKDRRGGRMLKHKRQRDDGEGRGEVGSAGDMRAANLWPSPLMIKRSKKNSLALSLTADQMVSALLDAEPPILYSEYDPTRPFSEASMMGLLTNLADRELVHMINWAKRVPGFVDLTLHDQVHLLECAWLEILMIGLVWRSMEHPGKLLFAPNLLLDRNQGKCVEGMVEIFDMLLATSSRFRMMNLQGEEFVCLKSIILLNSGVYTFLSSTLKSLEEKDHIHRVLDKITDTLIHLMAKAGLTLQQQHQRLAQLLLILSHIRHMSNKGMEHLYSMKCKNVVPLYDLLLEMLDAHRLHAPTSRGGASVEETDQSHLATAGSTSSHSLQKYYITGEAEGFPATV

SMILES	outcome [1]	Potency [2]	Potency [3]	Potency [4]	outcome [5]	outcome [6]	outcome [7]	outcome [8]	outcome [9]	Potency [10]	Potency [11]	Potency [12]	outcome [13]	Potency (Aromatase (Homo sapiens))	outcome [14]	outcome [15]	Potency [16]	Potency [17]	Potency [18]	Potency [19]
CCc1ncc(C)[nH]1	inactive	inactive	inactive	inactive	inactive	inactive	inactive	inactive	inactive	inactive	inactive	inactive	inactive	inactive	–	–	–	–	–	–
C/C=C(\C)C(=O)OC/C=C(\C)CCC=C(C)C	inactive	inactive	inactive	inactive	–	–	–	inactive	–	inactive	inactive	inactive	inactive	inactive	inactive	inactive	inactive	inactive	–	–
NS(=O)(=O)c1cc2c(cc1C(F)(F)F)NCNS2(=O)=O	inactive	inactive	inactive	inactive	–	–	–	inactive	–	inactive	inactive	inactive	inactive	inactive	–	inactive	inactive	inactive	–	–
CCCCC(CC)CCC(CC(C)C)OS(=O)(=O)O (stereo not given)	inactive	inactive	inactive	inactive	–	–	–	inactive	–	–	–	inactive	inactive	inactive	inactive	inactive	inactive	8.41 µM (active) and inactive	inactive	–
CCCCS	inactive	inactive	inactive	inactive	–	–	–	inactive	–	inactive	inactive	inactive	inactive	inactive	–	inactive	inactive	inactive	inactive	–
CC/C=C/CCCCCCCCCCOC(C)=O	inactive	inactive	43.3 µM (active)	inactive	–	–	–	inactive	–	inactive	inactive	inactive	inactive	inactive	inactive	inactive	inactive	inactive	–	inactive
C[C@H]1COc2c(C3(N)CC3)c(F)cc3c(=O)c(C(=O)O)cn1c23	inactive	inactive	inactive	inactive	–	–	–	inactive	–	–	–	inactive	inactive	inactive	–	–	–	–	inactive	–
CCCCNCC	inactive	inactive	inactive	inactive	–	–	–	inactive	–	–	–	inactive	inactive	inactive	inactive	inactive	inactive	inactive	–	–
O=C(c1ccccc1)c1cccc(O)c1	inactive	inactive	inactive	–	–	–	–	inactive	inactive	inactive	inactive	inactive	inactive	inactive	inactive	–	49.7 µM [inconclusive] (active)	15.6 µM (active)	inactive	–
C[C@@H](CN1CC(=O)NC(=O)C1)N1CC(=O)NC(=O)C1	inactive	inactive	inactive	–	inactive	inactive	inactive	inactive	inactive	inactive	inactive	inactive	inactive	inactive	inactive	inactive	inactive	inactive	–	–
COc1cc(C(=O)NC2CCCNC2)cc(OC)c1OC (stereo not given)	inactive	inactive	inactive	inactive	–	–	–	inactive	–	inactive	inactive	inactive	–	inactive	inactive	–	–	–	–	–
CCc1ccc(CC)cc1	inactive	inactive	inactive	inactive	–	–	–	inactive	–	inactive	inactive	inactive	inactive	inactive	inactive	–	inactive	inactive	–	inactive
CCCCCCCCCCCCCC(=O)OCC	inactive	inactive	inactive	inactive	–	–	–	inactive	–	inactive	inactive	inactive	inactive	inactive	inactive	–	inactive	inactive	–	–
O=C(CCBr)N1CCN(C(=O)CCBr)CC1	inactive	inactive	inactive	–	–	–	–	inactive	–	inactive	inactive	inactive	inactive	inactive	inactive	inactive	inactive	inactive	–	inactive
O=P(O)(O)C(O)(Cc1cccnc1)P(=O)(O)O	inactive	inactive	inactive	–	–	–	–	inactive	–	inactive	inactive	inactive	inactive	inactive	inactive	–	inactive	inactive	–	inactive
CC(=O)SCC(CC(=O)c1ccc(C)cc1)C(=O)O (stereo not given)	inactive	inactive	inactive	–	–	–	–	inactive	–	inactive	inactive	inactive	inactive	inactive	inactive	inactive	inactive	inactive	inactive	–
Cc1ccccc1OCC(=O)O	inactive	inactive	inactive	–	–	–	–	inactive	–	inactive	inactive	inactive	inactive	inactive	inactive	inactive	inactive	inactive	–	inactive
C=CC(=O)CC	inactive	inactive	inactive	–	–	–	–	inactive	–	–	inactive	inactive	inactive	inactive	inactive	–	–	–	inactive	–
CCCCCCCCCCCC(C)=O	inactive	inactive	inactive	–	–	–	–	inactive	–	–	–	inactive	inactive	inactive	inactive	inactive	–	17.2 µM (active)	inactive	inactive
CC(C)=CCC/C(C)=C\C#N	inactive	inactive	inactive	–	–	–	–	inactive	–	–	–	inactive	inactive	inactive	inactive	–	inactive	inactive	–	inactive
